Screening results (PubChem)
FMDV inh: antivirals against foot and mouth disease virus. AID 1159524. Potency, µM (series often up to 57.9 µM), for the others: at the top dose activity change, negative = inhibition, usual class: inhibitors. FMDV antiviral cell-based qHTS. 1.2% of 410,000 active; calls by dose curve; tested in HEK293T cells; note: read-out not given here; nearly all actives have a fitted effect of over 45% in size
Vaccinia Venus: inhibitors of vaccinia virus (Venus reporter); 0.46% of 330,000 active; AID 720580; Potency, µM (highest dose often 36.5 µM), for inactives: at the highest dose activity change, negative = inhibition, usual class: inhibitors; Vaccinia virus Venus reporter expression, fluorescence; calls by dose curve; tested in A549 cells; note: nearly all actives have a fitted effect of over 30% in size
Vaccinia mCherry: vaccinia inhibition (mCherry reporter). Vaccinia virus mCherry reporter infection, fluorescence. AID 720579. 0.63% of 310,000 active. Potency, µM (doses to about 36.5 µM), for inactives: at the top dose activity change, negative = inhibition, actives largely listed as inhibitors; calls by dose curve; tested in A549 cells; note: nearly all actives have a fitted effect of over 35% in size
Sm TGR inh: blocks Schistosoma mansoni thioredoxin glutathione reductase; Q962Y6; purified TGR, DTNB reduction, TNB absorbance 405 nm; Potency, µM (doses to about 114 µM), inactives show top-dose activity change, negative = inhibition, hits mostly inhibitors; 3% of 360,000 active; active = well fitted inhibition curve with a large enough effect; inconclusive = small, poorly fitted or top-dose-only effect; inactive = no such curve, though single readings can be large or run the other way; note: nearly all actives have a fitted effect of over 60% in size
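First, TGR (20 nM dispensed) and NADPH were mixed with compound. Second, a 15 min room-temperature incubation followed. Third, further NADPH and then DTNB were added to start the reaction. Finally, TNB absorbance was monitored kinetically.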
LASV entry inh: blocks Lassa virus binding to or entry into cells | 1.2% of 300,000 active | Lassa virus pseudotype entry inhibition, cell reporter | Potency, µM (doses to about 37.9 µM), for the others: at the top dose activity change, negative = inhibition, usual class: inhibitors | AID 540256; calls by dose curve; tested in HEK293 cells; note: nearly all actives have a fitted effect of over 50% in size
Marburg entry inh: Marburg virus entry inhibition; AID 540276; Marburg virus pseudotyped entry inhibition, cell reporter; Potency, µM (highest dose often 37.8 µM), inactives show at the highest dose activity change, negative = inhibition, hits mostly inhibitors; 1.8% of 300,000 active; calls by dose curve; tested in HEK293 cells
* marks the source's active call; other numbers are inactive results; [ ] = dose if it differs, or a comment. In the library only some 5.4% were active in any assay of this set; here they are far more common. % is set by controls: 0 for no effect and ±100 for the full control effect; potency is the fitted concentration of half-maximal effect.

CN(C)CCCN(C(=O)c1ccc2c(c1)OCCO2)c1nc2cc3c(cc2s1)OCO3 was read as FMDV inh -6%, Vaccinia Venus -20%, Vaccinia mCherry inconclusive, Sm TGR inh -19%, LASV entry inh 29% and Marburg entry inh inconclusive.
CCc1nnc(SCC(=O)Nc2cc(Cl)c(OC)cc2OC)c2cc3oc(C)cc3n12 was read as FMDV inh -19%, Vaccinia Venus -24%, Vaccinia mCherry -27%, Sm TGR inh 2% and LASV entry inh inconclusive.
Screening CCCCNc1c(-c2ccc(OC)c(Sc3ccc(OC)cc3)c2)nc2ccccn12 returned FMDV inh -27%, Vaccinia Venus inconclusive, Vaccinia mCherry inconclusive and Sm TGR inh 0%.
For Cc1ccc(C)n1-c1nn(S(=O)(=O)c2cccc3cccnc23)c2cccc(F)c12 the results were FMDV inh -1%, Vaccinia Venus -16%[7.34 µM], Vaccinia mCherry inactive[7.34 µM], Sm TGR inh -9%, LASV entry inh -17% and Marburg entry inh inconclusive.
For Cc1ccc(C(O)(CCN2CCCCC2)c2ccccc2)cc1 (stereo unspecified) the results were FMDV inh -15%, Vaccinia Venus -22%, Vaccinia mCherry inactive and Sm TGR inh 11µM*.
COc1ccc(CCCc2nnc(SCC(=O)Nc3nccs3)n2C)cc1C was read as FMDV inh -27%, Sm TGR inh -11%, LASV entry inh 21µM* and Marburg entry inh 4%.
CCOc1ccc(NC(=S)NC(=O)/C=C/c2ccc(Br)cc2)c([N+](=O)[O-])c1 was read as FMDV inh 12%, Vaccinia Venus -7%, Vaccinia mCherry -10%, Sm TGR inh 1%, LASV entry inh 21µM* and Marburg entry inh -24%.
Screening O=C(O)/C=C/C(=O)c1c(-c2ccccc2)[nH]c2ccccc12 returned FMDV inh inconclusive and Sm TGR inh 25µM*.
For Cc1occc1-c1nnc(SCC(=O)N2CCc3ccccc32)o1 the results were FMDV inh -24%, Vaccinia Venus -11%, Vaccinia mCherry inactive, Sm TGR inh 25µM*, LASV entry inh -1% and Marburg entry inh 3%.
`CCN(Cc1ccncc1)Cc1c(O)ccc2cc(Br)ccc12` gave FMDV inh -12%, Vaccinia Venus -3%, Vaccinia mCherry -10%, Sm TGR inh 1.8µM*, LASV entry inh -3% and Marburg entry inh inconclusive.
`COc1cc(/C=C2\CC/C(=C\c3cc(OC)c(O)c(OC)c3)C2=O)cc(OC)c1O` gave FMDV inh 22µM*, Vaccinia Venus 20%, Vaccinia mCherry inactive, Sm TGR inh 28µM*, LASV entry inh -23% and Marburg entry inh inconclusive.
COc1ccc(NC(=O)C2Cc3c(-c4cccc(C(C)=O)c4)ccnc3O2)cc1OC (stereo unspecified) was read as FMDV inh 8.9µM*, Vaccinia Venus -25% and Vaccinia mCherry -10%.
For O=C(c1ccccc1)C(CN1CCCCC1)c1ccccc1 (stereo unspecified) the results were FMDV inh 28µM*, Vaccinia Venus inconclusive, Vaccinia mCherry inconclusive, LASV entry inh inconclusive and Marburg entry inh inconclusive.
Screening COC(=O)c1c(OCc2cccnc2)cc(=O)n2c1CCN(C(=O)c1c3c(nn1C)CCCC3)CC2 returned FMDV inh -17%, Vaccinia Venus -14% and Vaccinia mCherry -15%.
Screening COc1cc(/C=C2/CCC/C(=C\c3cc(O)c(OC)c(Cl)c3)C2=O)cc(Cl)c1O returned FMDV inh inconclusive, Sm TGR inh 0%, LASV entry inh inconclusive and Marburg entry inh inconclusive.
Screening CN1/C(=C/C2CC(=O)NC2=O)C(C)(C)c2ccccc21 (stereo unspecified) returned FMDV inh -19%, Sm TGR inh 45µM*, LASV entry inh -14% and Marburg entry inh 4%.
Cc1cccnc1NC1CCCCC1 was read as FMDV inh 22%, Sm TGR inh -2%, LASV entry inh 5% and Marburg entry inh 24%.
For Cc1c(CC(=O)NCCc2ccccc2F)c(=O)oc2cc(O)c(Cl)cc12 the results were FMDV inh -15%, Vaccinia Venus -4%[7.34 µM], Vaccinia mCherry -6%[7.34 µM], Sm TGR inh 9%, LASV entry inh -3%[46.1 µM] and Marburg entry inh 19%[46.1 µM].
For Cc1ccc(S(=O)(=O)N(C)c2ccc(C(=O)N3CCc4ccccc4C3)cc2)cc1 the results were FMDV inh -12%, Vaccinia Venus -1%, Vaccinia mCherry -29%, LASV entry inh 11µM* and Marburg entry inh inconclusive.
For C=CCN1C(=O)CC[C@@]23C1=NC(C(=O)OC)=C(C(=O)OC)[C@@H]2N(C)c1ccccc13 the results were Marburg entry inh 14%[14.2 µM].
O=C(NC1CCC(O)CC1)c1cc(-c2ccco2)nc2ccccc12 (stereo unspecified) was read as FMDV inh 3% and Sm TGR inh 11µM*.
N#C/C(C(=O)N1CCOCC1)=C1\S[C@H](Cc2ccccc2)C(=O)N1c1ccccc1 was read as Marburg entry inh 20%.
For N#Cc1c(N)sc(=S)c2c1CCCC2 the results were FMDV inh 0%, Vaccinia Venus -18%, Vaccinia mCherry 5%[1.46 µM], Sm TGR inh 28µM*, LASV entry inh -7% and Marburg entry inh 6%.
Cn1c(=O)c2c(nc(CN3CCN(CCO)CC3)n2Cc2cccc3ccccc23)n(C)c1=O was read as FMDV inh 0%, Sm TGR inh 34%, LASV entry inh -19% and Marburg entry inh 12µM*.
Nc1c(S(=O)(=O)c2ccccc2)c2nc3ccccc3nc2n1CCN1CCOCC1 was read as FMDV inh 42%, Sm TGR inh 6%, LASV entry inh -11% and Marburg entry inh 18%.
`O=C(NC1CCCCC1)N1CCN(c2nc(-c3ccccc3)cs2)CC1` gave FMDV inh inconclusive, Vaccinia Venus -20%, Vaccinia mCherry -10%, Sm TGR inh 15%, LASV entry inh -19% and Marburg entry inh inconclusive.
Screening CCc1ccc(C2NC(=S)NC3=C2C(=O)N(c2ccccc2OC)C(c2ccc(CC)cc2)N3)cc1 (stereo unspecified) returned FMDV inh inconclusive, Sm TGR inh -8%, LASV entry inh 4% and Marburg entry inh -7%.
Cn1c(C(=O)N2CCCC(C(=O)NCc3cccs3)C2)cc2sccc21 (stereo unspecified) was read as Vaccinia Venus -8%, Vaccinia mCherry -17%, Sm TGR inh -2%, LASV entry inh 0% and Marburg entry inh -3%.
For COc1ccc(CNCCC(c2ccccc2)c2ccc(OC(C)C)cc2)cc1OC (stereo unspecified) the results were FMDV inh -25%, Vaccinia Venus -24%, Vaccinia mCherry inconclusive, Sm TGR inh 0%, LASV entry inh 6.3µM* and Marburg entry inh inconclusive.
Screening CC(=O)Nc1ccc(NC(=O)C2CCN(S(=O)(=O)c3cccc4nonc34)CC2)cc1 returned Vaccinia Venus -11%, Vaccinia mCherry -15%, Sm TGR inh -21%, LASV entry inh 3% and Marburg entry inh -5%.
